# Laboratory results from PubChem BioAssay.
# Values joined by “and” are separate entries in the source; they are usually repeats but may differ in a detail not shown here. Identical values can stand only once. For some assays here: Results with a measured potency or affinity are listed apart. Active and inactive are the calls of the source. Cut-off read from the data, not from the text of the source, unless noted: active = parasite load remaining mostly below about 12% (no sharp cut-off); inactive = mostly above about 10%.
# Tests used:
# [1] = blockers of polyQ-driven CASP3 activation – cell-based (AID 1583); conditions: polyglutamine-induced caspase-3 activation, cell assay; stronger effect = higher value;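 tested at 10 µM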
# [2] = yeast 75Q aggregation reduction – 75Q-TubU reporter (AID 1593); conditions: Yeast 75Q polyglutamine aggregation reporter
# [3] = restoration of touch response, mutant HTT neurons – whole organism, C. elegans mechanosensory neurons, N-terminal huntingtin (AID 1599); conditions: C. elegans polyQ-huntingtin mechanosensory neurons, stronger effect = higher value
# [4] = blockers of cytochrome c efflux from mitochondria – biochemical, purified mitochondria (AID 1603); conditions: stronger effect = lower value;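 note: mouse liver mitochondria challenged with calcium chloride; signal normalized to the plate average as 100%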
# [5] = polyglutamine aggregate formation blockers (AID 1604); conditions: polyglutamine-induced protein aggregation inhibition assay; stronger effect = higher value; tested at 2.5 µM
# [6] = glutamate transport activators, MN-1 cells, MN-1 cell line (AID 1612); conditions: MN-1 motor neuron cells, stronger effect = higher value;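 note: tested at 1 µM final; 0% = mean of DMSO vehicle wells on each plate; positive means more glutamate uptake than control and negative means less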
# [7] = GFP-Q80 aggregate reduction, neuronal-like cells, cell-based, NGF-treated PC12, GFPQ80 (AID 1614); conditions: PC12 NGF-treated GFP-polyQ80 inclusion reduction;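 note: lower means fewer inclusions and 0 means no inclusions at all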
# [8] = 75Q-TubH aggregate inhibition, S. cerevisiae, yeast (AID 1616); conditions: S. cerevisiae 75Q-TubH polyglutamine aggregation suppression; stronger effect = higher value
# [9] = P. berghei load reduction in hepatocytes – cell-based, HepG2, luciferase luminescence, HepG2 viability, primary screen (AID 624349);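 note: 100% = mean of DMSO negative control wells on the same plate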; conditions: P. berghei liver stage in HepG2, luciferase luminescence, concentration not given here; parasite load remaining: stronger effect = lower value; viability: measured here: HepG2 viability without parasites
# [10] = EMT-state selective cytotoxicity in co-culture – imaging, PC-3E GFP, TEM4-18 mCherry, primary screen (AID 1345086;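 active = compounds killing one labelled cell type while sparing the other, by normalised counts and ratio limits, not self-fluorescent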;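 for all read-outs here: cells exposed to compound for 72 h before imaging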;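 for red/green cell ratio (normalised): normalised mesenchymal count divided by normalised epithelial count so high means epithelial killing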); conditions: PC-3E GFP / TEM4-18 mCherry co-culture, imaging cell counts, at 1 µM; for red/green cell ratio (normalised): actives lie on both sides, counts scaled to control wells, 1 = unselective
# [11] = viability loss with induced miR-34 in A549 – imaging, A549 dox-inducible miR-34, nuclei and caspase counts, primary screen (AID 1347080;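 active = compounds whose cell count with miR-34 switched on is under 0.7 times the count with it off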); conditions: A549 miR-34 inducible, Hoechst nuclei count, 48 h
# [12] = measured here: epithelial PC-3E GFP cell survival
# [13] = measured here: mesenchymal TEM4-18 mCherry cell survival
# [14] = stronger effect = lower value, cell number ratio, induced over uninduced
# [15] = measured here: relative caspase fold change +Dox/-Dox
# [16] = measured here: total cells with miR-34 induction, stronger effect = lower value
# [17] = measured here: total cells without miR-34 induction
Compound,inhibition [1] [%],score [2],rescue above control [3],cytochrome c release ratio [4],inhibition of aggregation [5] [%],glutamate uptake change [6] [%],inclusion score [7],aggregation suppression score [8],parasite load remaining [9],viability [9],red/green cell ratio (normalised) [10],"normalised cell number [10, 12]","normalised cell number [10, 13]","fold change [11, 14]","fold change [11, 15]","cell count [11, 16]","cell count [11, 17]"
C[C@]12CCC(=O)C=C1CCC1C2[C@@H](O)C[C@@]2(C)C1CC[C@]2(O)C(=O)CO (some centres undefined),5.24,1.39,-4.34,1.36,63.4,10.6,2,1.61,94% (inactive),99.2%,1.04 (inactive),1.28,1.34,0.949 (inactive),3.13,7100,7490
C[C@@H]1CC2C3CCC4=CC(=O)C=C[C@]4(C)[C@@]3(F)[C@@H](O)C[C@]2(C)[C@@]1(O)C(=O)COP(=O)(O)O (some centres undefined),-13.7,2.71,-9.5,0.74,70.1,6.45,2.5,1.87,113% (inactive) and 77.9% (inactive),75.1% and 87%,1.5 (inactive),1.11,1.67,0.847 (inactive),1.88,7240,8540
CC(=O)O[C@]1(C(C)=O)CCC2C3C[C@H](C)C4=CC(=O)CC[C@]4(C)C3CC[C@@]21C (some centres undefined),28.3,0.63,2.76,1.2,59.1,30.6,2.5,0.615,76.4% (inactive) and 20.6% (inactive),71.8% and 85.5%,1.21 (inactive),1.07,1.3,0.945 (inactive),3.26,8680,9190
CC(=O)OCC(=O)[C@H]1CCC2C3CCC4=CC(=O)CC[C@]4(C)C3CC[C@@]21C (some centres undefined),-3.1,0.92,-2.35,1.07,63.5,23,2.5,0.669,44.3% (inactive),97.7%,1.09 (inactive),1.34,1.47,0.848 (inactive),2.3,9410,11100
C[C@H](CCC(=O)O)[C@H]1CCC2C3C(CC[C@@]21C)[C@@]1(C)CC[C@@H](O)C[C@H]1C[C@@H]3O (some centres undefined),20.5,-0.02,3.58,1.17,66.7,-4.34,2,0.256,50.6% (inactive) and 45.5% (inactive),77.3% and 94.5%,1.02 (inactive),1.05,1.08,0.898 (inactive),1.12,11500,12900
CC12CCC(=O)C=C1CCC1C2[C@@H](O)CC2(C)C1CC[C@]2(O)C(=O)COP(=O)(O)O (some centres undefined),-6.16,1.65,-3.35,1.1,44.7,26.3,2,1.46,75.6% (inactive),91.2%,0.95 (inactive),1.05,0.99,0.789 (inactive),1.68,7430,9410
CNC[C@@H](O)c1ccc(O)c(O)c1,15.5,1.46,-0.75,0.7,86.2,-6.16,1,1.31,51.9% (inactive) and 119% (inactive),72.9% and 92%,1.49 (inactive),1.01,1.5,0.901 (inactive),3.62,11500,12800
CC(=O)OCC(=O)[C@@]1(O)CCC2C3CCC4=CC(=O)C=CC4(C)C3[C@@H](O)C[C@@]21C (some centres undefined),26,0.73,-9.27,0.8,51,16.1,2,0.991,118% (inactive) and 56% (inactive),73.8% and 82.3%,1.41 (inactive),1,1.41,0.859 (inactive),2.47,6780,7890
CO[C@@H]1[C@@H](O[C@@H]2O[C@H](C)[C@@H](O[C@H]3C[C@@](C)(O)[C@H](O)[C@H](C)O3)[C@H](N(C)C)[C@H]2O)[C@@H](CC=O)C[C@@H](C)[C@@H](O[C@H]2CC[C@H](N(C)C)[C@@H](C)O2)/C=C/C=C/C[C@H](C)OC(=O)C[C@H]1O,7.63,1.61,24.9,1.41,50.8,-5.09,2,1.01,143% (inactive) and 69.7% (inactive),83.9% and 197%,0.86 (inactive),1.23,1.05,0.795 (inactive),4.68,10300,12900
C[C@]12C=CC(=O)C=C1CCC1C3C[C@@H](O)[C@](O)(C(=O)CO)[C@@]3(C)C[C@H](O)[C@@]12F (some centres undefined),-13.4,1.07,-12.1,1.15,48.1,-1.32,2,1.12,233% (inactive) and 58.4% (inactive),72.6% and 84.9%,1.46 (inactive),0.85,1.24,0.829 (inactive),2.83,6430,7760
CCC[C@@H]1C[C@@H](C(=O)N[C@H]([C@H]2O[C@H](SC)[C@H](O)[C@@H](O)[C@H]2O)[C@H](C)O)N(C)C1,3.68,1.23,8.96,0.99,67.6,-19.8,2,1.16,81.5% (inactive) and 50.6% (inactive),72.6% and 86.3%,1.04 (inactive),1.09,1.13,0.939 (inactive),2.92,11900,12700
O=C(O)CCCCC1SCC2NC(=O)NC21 (centres undefined),27.9,1.08,4.79,0.89,0,-4.28,2,1.3,40.6% (inactive) and 36.1% (inactive),78% and 88.2%,1.21 (inactive),1.02,1.23,0.892 (inactive),3.76,12200,13700
Cn1nnnc1SCC1=C(C(=O)O)N2C(=O)C(NC(=O)C(O)c3ccccc3)C2SC1 (centres undefined),15.1,1.62,-1.89,1.02,39.4,14.2,2,1.25,39.2% (inactive),86%,0.9 (inactive),1.03,0.93,0.886 (inactive),4.15,11200,12600
N[C@@H]1[C@@H](O)[C@H](O)[C@@H](CO)O[C@H]1O,-15.7,0.98,5.73,0.85,66.7,9.21,2,1.04,80.5% (inactive) and 72% (inactive),75.2% and 93.7%,1.04 (inactive),1.08,1.12,0.914 (inactive),0.981,11500,12600
CC1(C)O[C@@H]2CC3C4CCC5=CC(=O)C=C[C@]5(C)[C@@]4(F)[C@@H](O)C[C@]3(C)[C@]2(C(=O)CO)O1 (some centres undefined),7.99,0.99,-3.95,1.15,85.2,20.7,2,1.19,187% (inactive) and 62.4% (inactive),64.4% and 84.9%,1.43 (inactive),0.86,1.23,0.787 (inactive),3.14,6650,8440
CO[C@H]1C[C@H](O[C@H]2[C@H](C)[C@@H](OC3O[C@H](C)C[C@H](N(C)C)[C@H]3O)[C@@H](C)C[C@]3(CO3)C(=O)[C@H](C)[C@@H](O)[C@@H](C)[C@@H](C)OC(=O)[C@@H]2C)O[C@@H](C)[C@@H]1O (some centres undefined),27,1.24,28.2,0.97,7.94,5.06,2,1.24,283% (inactive) and 48.5% (inactive),76% and 96.5%,1.12 (inactive),0.84,0.94,0.824 (inactive),2.52,10700,13000
C=C1CC[C@H](O)C/C1=C/C=C1\CCC[C@]2(C)C([C@H](C)/C=C/[C@H](C)C(C)C)CC[C@@H]12 (some centres undefined),1.02,0.91,1.1,1.43,63.2,0.71,3,0.441,81.3% (inactive) and 44.7% (inactive),73.5% and 101%,1.11 (inactive),1.28,1.42,0.922 (inactive),2.88,11200,12200
CCCC(=O)O[C@]1(C(=O)CO)CCC2[C@@H]3CCC4=CC(=O)CC[C@]4(C)C3[C@@H](O)C[C@@]21C (some centres undefined),-18.1,1.15,-7.82,1.03,77.8,33.4,2,1.38,170% (inactive) and 68.7% (inactive),85% and 121%,1.26 (inactive),1.07,1.34,0.953 (inactive),2.16,7610,7980
CC(=O)OCC(=O)[C@@]1(O)[C@H](OC(C)=O)CC2C3CCC4=CC(=O)C=C[C@]4(C)[C@@]3(F)[C@@H](O)C[C@@]21C (some centres undefined),-24,1.15,19.5,1.31,89.7,9.09,2.5,0.805,160% (inactive) and 64.8% (inactive),67.1% and 85.5%,1.19 (inactive),0.98,1.17,0.86 (inactive),3.23,7630,8870
CO[C@H]1/C=C/O[C@@]2(C)Oc3c(C)c(O)c4c(O)c(c(C=NN5CCN(C)CC5)c(O)c4c3C2=O)NC(=O)/C(C)=C\C=C\C(C)[C@H](O)[C@@H](C)[C@@H](O)[C@@H](C)[C@@H](OC(C)=O)[C@@H]1C (some centres undefined),-10.8,1.2,1.38,0.69,83.1,-15.2,2,0.812,73.9% (inactive) and 34.2% (inactive),73.4% and 91.2%,1.06 (inactive),0.87,0.91,0.892 (inactive),3.2,11300,12700
CC(C)[N+]1(C)C2CC[C@@H]1CC(OC(=O)C(CO)c1ccccc1)C2 (some centres undefined),3.73,1.48,-2.72,0.9,73,-1.05,2,0.901,88% (inactive) and 61.6% (inactive),79% and 98.1%,0.61 (inactive),1.35,0.82,0.876 (inactive),1.18,10700,12200
C#C[C@]1(O)CCC2C3CCC4=CC(=O)CC[C@@H]4C3CC[C@@]21CC (some centres undefined),13.1,1.25,7,0.87,11.1,-5.94,2,1.03,86.4% (inactive) and 40.3% (inactive),65.9% and 90.1%,1.08 (inactive),0.78,0.84,0.867 (inactive),2.88,10400,12000
